Test results published in PubChem BioAssay (NCATS).
Records with an inconclusive call do not appear. Where a call stands in place of a potency, no number is given. Activity calls are given as the source filed them. Calls follow the shape of the dose curve; as a rule, active = well fitted inhibition curve with a large enough effect; inconclusive = small, poorly fitted or top-dose-only effect; inactive = no such curve, though single readings can be large or run the other way.

Assay: Primary qHTS for small molecule stabilizers of the endoplasmic reticulum resident proteome: Secreted ER Calcium Modulated Protein (SERCaMP) assay (AID 1508630)
Conditions: SH-SY5Y GLuc-SERCaMP (Gaussia luciferase released on ER calcium loss) secretion, thapsigargin, luminescence; series mostly up to 38.4 µM
Procedure, shortened: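 The SH-SY5Y reporter protocol was run at 3 concentrations up to 38.3 uM (primary) or 11 concentrations (follow-up): 16 h compound, 100 nM thapsigargin for 4 h, then extracellular luciferase luminescence.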
Potency is read from the fitted curve at half-maximal effect.

Compound	Potency
Cn1c(N2CCCCS2(=O)=O)nc(C(=O)NCc2ccc(F)cc2)c(O)c1=O	inactive
CO[C@@H](C(=O)N1Cc2[nH]nc(NC(=O)c3ccc(N4CCN(C)CC4)cc3)c2C1)c1ccccc1	inactive
COc1cc(Nc2ncc(F)c(Nc3ccc4c(n3)NC(=O)C(C)(C)O4)n2)cc(OC)c1OC	inactive
Clc1ccc(C(c2ccc(Cl)cc2)n2cc[n+](CC(OCc3ccc(Cl)cc3Cl)c3ccc(Cl)cc3Cl)c2)cc1 (centres undefined)	inactive
COC(=O)[C@@H]1[C@H]2C[C@H]3c4[nH]c5ccccc5c4CCN3C[C@@H]2CC[C@@H]1O	inactive
CC(C)C(C)C=CC(C)C1CCC2C3=CC=C4CC(O)CCC4(C)C3CCC21C (centres undefined)	1.49 µM (active)
O=C(NC1CCOCC1)c1ccc(-c2cc(-c3cn[nH]c3-c3ccccn3)ccn2)cc1	inactive
Cc1ccc(Nc2cc(-c3cccc(N4C(=O)c5ccccc5C4=O)c3)ncn2)cc1NS(C)(=O)=O	inactive
NC(=O)c1cccc(-c2cc(Nc3ccc(OC(F)(F)F)cc3)ncn2)c1	inactive
CCOC(=O)C1=C(N)Oc2ccc(Br)cc2C1C(C#N)C(=O)OCC (centres undefined)	inactive
Cc1ccc(C(C)(O)c2nc3ccccc3s2)c(C)c1 (centres undefined)	inactive
CON=C(C(=O)N[C@@H]1C(=O)N2C(C(=O)OCOC(=O)C(C)(C)C)=C(C=Cc3scnc3C)CS[C@H]12)c1csc(N)n1	inactive
O=C(O)CCC1CCC(c2cc(F)ccc2F)(S(=O)(=O)c2ccc(Cl)cc2)CC1 (centres undefined)	inactive
CC(C)(C)c1cc(C(=O)O)c(NC(=O)Nc2ccc3[nH]ncc3c2)s1	inactive
COc1ccc2c(Oc3ccc(NC(=O)c4c(C)n(CC(C)(C)O)n(-c5ccccc5)c4=O)cc3F)ccnc2c1	inactive
CCS(=O)(=O)N1CC(CC#N)(n2cc(-c3ncnc4[nH]ccc34)cn2)C1	inactive
CC(C)=CC[C@@H](O)C1=CC(=O)c2c(O)ccc(O)c2C1=O	inactive
O=C1C[C@@H](c2ccc(O)cc2)Oc2cc(O)cc(O)c21	inactive
COC[C@@H](c1ccc(C(F)(F)F)cc1)N1CCN(C2(C)CCN(C(=O)c3c(C)ncnc3C)CC2)C[C@H]1C	inactive
COc1cc2c(cc1OC)CN(CCc1ccc(NC(=O)c3cc(OC)c(OC)cc3NC(=O)c3cnc4ccccc4c3)cc1)CC2	inactive

Compound	Potency
Cc1nc(N)sc1-c1ccnc(Nc2ccc(N3CCOCC3)cc2)n1	inactive
O=C(Nc1cccc(Br)c1)c1cccc(S(=O)(=O)N2CCCCCC2)c1	inactive
CC1(C)CCC2=C(O1)c1ccccc1C(=O)C2=O	inactive
CC(C(=O)O)c1ccc(-c2ccccc2)c(F)c1 (centres undefined)	inactive
CC(C)n1nc(-c2ccc3oc(N)nc3c2)c2c(N)ncnc21	inactive
COc1cc2ncnc(-n3nc(-c4ccccn4)nc3N)c2cc1OC	inactive
COc1ccc(-c2cc(=O)c3c(O)cc(O)cc3o2)cc1O	inactive
COc1cccc(-c2cc(=O)c3ccccc3o2)c1N	inactive
O=C1C(Cl)=C(NCCN2CCOCC2)C(=O)c2ncccc21	inactive
CC(C)(C)NC(=O)Nc1cccc(Nc2ncc(F)c(NC(C)(C)CO)n2)c1	inactive
C[C@H](NC(=O)c1sccc1OCc1ccc(Cl)cc1)c1ccccc1	inactive
N[C@H](CSC(c1ccccc1)(c1ccccc1)c1ccccc1)C(=O)O	inactive
CNC(=O)c1ccc2cc(C3(O)CCn4cncc43)ccc2c1 (centres undefined)	inactive
Cc1ccn(-c2ccc(-c3ncco3)cc2)c(=O)c1-c1ccc2nc(N)ncc2c1	inactive
O=C(O)c1cc(O)c2c(c1)C(=O)c1cccc(O)c1C2=O	inactive
COc1cc(NC(=O)c2ccc(-c3ccc(Cl)cc3)o2)cc(OC)c1	inactive
O=C(CCN1CCN(C(=O)OCc2cc(Cl)cc(Cl)c2)CC1)c1ccc2[nH]c(=O)oc2c1	inactive
COC1CCC(N(C(=O)C2CCC(C)CC2)c2cc(C3=CCCCC3)sc2C(=O)O)CC1 (centres undefined)	inactive
CC1CCC(C(=O)N(c2cc(C#CC(C)(C)C)sc2C(=O)O)C2CCC(O)CC2)CC1 (centres undefined)	inactive
